Assay results reported in paper PMC7862700, “An all-to-all approach to the identification of sequence-specific readers for epigenetic DNA modifications on cytosine”.

Experiments:
Assay in all cases: DAPPL (digital affinity profiling via proximity ligation, sequencing); 10 mM Tris-HCl pH 7.5, 50 mM NaCl, 1 mM DTT, 4% glycerol, room temperature, 30 min; GST-TFs on glutathione beads, 16-mer random dsDNA library, 0.1% formaldehyde crosslink after washing; high values mean tight binding
FEV = target: T1, FEV (Homo sapiens, UniProt Q99581 1-238); conditions: protein: recombinant; tags: N-terminal GST; dsDNA, one strand shown
T1 sequence: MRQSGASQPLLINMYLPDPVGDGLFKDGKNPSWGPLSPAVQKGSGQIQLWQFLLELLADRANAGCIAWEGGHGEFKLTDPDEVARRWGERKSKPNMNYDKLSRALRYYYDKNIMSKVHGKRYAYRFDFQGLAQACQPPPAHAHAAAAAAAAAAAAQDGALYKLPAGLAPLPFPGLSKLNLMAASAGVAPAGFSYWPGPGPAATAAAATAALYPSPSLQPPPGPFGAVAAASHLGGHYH
Summary of the method: (§1)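 Human transcription factors were made in yeast as GST fusions, captured on glutathione beads and barcoded with DNA. With a tag-only sample included, the pool was incubated with 200 nmole of a random double-stranded 16-mer DNA library in Tris/NaCl/DTT/glycerol buffer at room temperature for 30 min, then crosslinked with 0.1% formaldehyde after washing, ligated by proximity, amplified and sequenced. For binding signal, each hexamer's read frequency for a factor is divided by its frequency for the tag-only sample.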

ETV5 = ETV5 (Homo sapiens, UniProt P41161 1-510); conditions: protein: recombinant; tags: N-terminal GST; dsDNA, one strand shown
Summary of the method: as §1

HSF1 = HSF1 (Homo sapiens, UniProt Q00613 1-529); conditions: protein: recombinant; tags: N-terminal GST; chain copies: 3; dsDNA, one strand shown
Summary of the method: as §1

SPIC = target: T2, SPIC (Homo sapiens, UniProt Q8N5J4 1-248); conditions: protein: recombinant; tags: N-terminal GST; dsDNA, one strand shown
T2 sequence: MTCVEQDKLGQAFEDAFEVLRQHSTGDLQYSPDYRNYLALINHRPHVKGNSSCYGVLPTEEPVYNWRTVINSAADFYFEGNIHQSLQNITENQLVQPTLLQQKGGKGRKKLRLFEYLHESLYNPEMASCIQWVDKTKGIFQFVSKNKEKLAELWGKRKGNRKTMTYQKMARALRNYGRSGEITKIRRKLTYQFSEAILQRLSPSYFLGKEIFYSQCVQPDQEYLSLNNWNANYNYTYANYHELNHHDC
Summary of the method: as §1

ELF4 = ELF4 (Homo sapiens, UniProt Q99607 1-663); conditions: protein: recombinant; tags: N-terminal GST; dsDNA, one strand shown
Summary of the method: as §1

ELK4 = target: T3, ELK4 (Homo sapiens, UniProt P28324-2 1-405); conditions: protein: recombinant; tags: N-terminal GST; dsDNA, one strand shown
T3 sequence: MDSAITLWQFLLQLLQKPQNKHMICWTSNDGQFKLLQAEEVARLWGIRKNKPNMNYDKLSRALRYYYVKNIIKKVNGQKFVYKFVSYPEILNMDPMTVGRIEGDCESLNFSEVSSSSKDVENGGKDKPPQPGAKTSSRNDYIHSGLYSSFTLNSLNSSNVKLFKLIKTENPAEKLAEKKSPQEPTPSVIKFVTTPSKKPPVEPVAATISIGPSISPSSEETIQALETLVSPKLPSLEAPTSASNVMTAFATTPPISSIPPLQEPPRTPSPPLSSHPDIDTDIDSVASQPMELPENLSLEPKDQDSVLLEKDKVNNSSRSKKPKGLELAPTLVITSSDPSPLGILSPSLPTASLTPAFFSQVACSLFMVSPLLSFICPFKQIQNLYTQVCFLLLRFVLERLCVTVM
Summary of the method: as §1

ETV2 = target: T4, ETV2 (Homo sapiens, UniProt O00321 1-342); conditions: protein: recombinant; tags: N-terminal GST; dsDNA, one strand shown
T4 sequence: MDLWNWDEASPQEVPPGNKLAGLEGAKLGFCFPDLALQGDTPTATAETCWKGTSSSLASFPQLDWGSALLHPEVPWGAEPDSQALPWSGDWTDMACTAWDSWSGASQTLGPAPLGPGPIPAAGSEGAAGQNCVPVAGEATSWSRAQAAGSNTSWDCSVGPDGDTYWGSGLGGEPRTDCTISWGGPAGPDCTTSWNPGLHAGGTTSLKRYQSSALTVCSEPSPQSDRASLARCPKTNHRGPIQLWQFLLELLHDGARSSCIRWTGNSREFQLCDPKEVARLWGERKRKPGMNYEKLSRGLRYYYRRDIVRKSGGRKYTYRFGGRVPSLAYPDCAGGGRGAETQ
Summary of the method: as §1

ELF3 = target: T5, ELF3 (Homo sapiens, UniProt P78545 1-371); conditions: protein: recombinant; tags: N-terminal GST; dsDNA, one strand shown
T5 sequence: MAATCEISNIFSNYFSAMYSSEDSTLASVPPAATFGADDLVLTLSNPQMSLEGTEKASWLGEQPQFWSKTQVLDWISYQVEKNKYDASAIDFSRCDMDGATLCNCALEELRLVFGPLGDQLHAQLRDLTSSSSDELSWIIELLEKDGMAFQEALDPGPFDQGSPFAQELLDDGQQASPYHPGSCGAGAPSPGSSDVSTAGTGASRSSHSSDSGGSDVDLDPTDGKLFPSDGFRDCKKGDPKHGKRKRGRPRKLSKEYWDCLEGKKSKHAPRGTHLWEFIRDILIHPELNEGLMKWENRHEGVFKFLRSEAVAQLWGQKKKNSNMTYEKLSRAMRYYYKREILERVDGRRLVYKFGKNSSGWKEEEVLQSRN
Summary of the method: as §1

CRX = CRX (Homo sapiens, UniProt O43186 1-299); conditions: protein: recombinant; tags: N-terminal GST; dsDNA, one strand shown
Summary of the method: as §1

Chain of HSF1 (Q00613 whole entry): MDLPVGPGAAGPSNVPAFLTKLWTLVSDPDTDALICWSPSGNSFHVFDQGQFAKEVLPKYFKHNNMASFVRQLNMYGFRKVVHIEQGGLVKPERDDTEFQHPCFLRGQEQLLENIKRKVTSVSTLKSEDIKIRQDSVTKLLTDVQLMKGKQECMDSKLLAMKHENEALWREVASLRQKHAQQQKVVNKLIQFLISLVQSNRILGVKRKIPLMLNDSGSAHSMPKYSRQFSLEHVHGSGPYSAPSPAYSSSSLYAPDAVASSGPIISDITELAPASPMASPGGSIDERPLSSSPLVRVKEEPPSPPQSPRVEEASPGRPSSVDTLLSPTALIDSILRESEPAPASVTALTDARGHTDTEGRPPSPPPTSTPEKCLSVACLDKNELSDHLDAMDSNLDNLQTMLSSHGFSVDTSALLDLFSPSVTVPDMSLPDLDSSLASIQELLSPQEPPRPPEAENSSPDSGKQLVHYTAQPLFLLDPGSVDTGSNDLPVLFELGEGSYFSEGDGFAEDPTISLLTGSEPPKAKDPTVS
Chain of CRX (O43186 whole entry): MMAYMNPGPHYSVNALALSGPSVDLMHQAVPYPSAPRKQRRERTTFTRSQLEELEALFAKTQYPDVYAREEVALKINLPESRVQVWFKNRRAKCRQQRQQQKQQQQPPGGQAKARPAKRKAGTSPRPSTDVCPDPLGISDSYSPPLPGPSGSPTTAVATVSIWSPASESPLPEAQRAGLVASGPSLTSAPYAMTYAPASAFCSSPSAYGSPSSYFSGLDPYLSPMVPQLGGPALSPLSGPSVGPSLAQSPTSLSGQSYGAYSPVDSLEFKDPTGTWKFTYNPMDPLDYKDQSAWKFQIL
Chain of ELF4 (Q99607 whole entry): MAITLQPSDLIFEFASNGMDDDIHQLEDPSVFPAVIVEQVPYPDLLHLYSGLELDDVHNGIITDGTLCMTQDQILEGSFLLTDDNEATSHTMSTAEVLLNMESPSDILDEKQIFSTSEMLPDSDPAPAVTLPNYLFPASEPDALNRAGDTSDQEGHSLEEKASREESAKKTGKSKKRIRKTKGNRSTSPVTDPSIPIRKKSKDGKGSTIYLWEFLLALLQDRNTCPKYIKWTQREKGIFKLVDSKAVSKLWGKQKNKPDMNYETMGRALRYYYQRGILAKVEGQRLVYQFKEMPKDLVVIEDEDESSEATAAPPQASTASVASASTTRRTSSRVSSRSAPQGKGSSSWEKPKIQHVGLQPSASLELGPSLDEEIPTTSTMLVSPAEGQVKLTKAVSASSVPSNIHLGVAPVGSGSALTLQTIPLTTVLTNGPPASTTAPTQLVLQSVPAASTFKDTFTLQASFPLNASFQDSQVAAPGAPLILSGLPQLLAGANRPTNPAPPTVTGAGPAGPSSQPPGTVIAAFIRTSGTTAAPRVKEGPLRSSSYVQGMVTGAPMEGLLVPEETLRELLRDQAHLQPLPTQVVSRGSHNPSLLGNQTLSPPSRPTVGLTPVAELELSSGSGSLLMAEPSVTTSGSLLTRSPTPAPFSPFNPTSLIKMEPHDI
Chain of ETV5 (P41161 whole entry): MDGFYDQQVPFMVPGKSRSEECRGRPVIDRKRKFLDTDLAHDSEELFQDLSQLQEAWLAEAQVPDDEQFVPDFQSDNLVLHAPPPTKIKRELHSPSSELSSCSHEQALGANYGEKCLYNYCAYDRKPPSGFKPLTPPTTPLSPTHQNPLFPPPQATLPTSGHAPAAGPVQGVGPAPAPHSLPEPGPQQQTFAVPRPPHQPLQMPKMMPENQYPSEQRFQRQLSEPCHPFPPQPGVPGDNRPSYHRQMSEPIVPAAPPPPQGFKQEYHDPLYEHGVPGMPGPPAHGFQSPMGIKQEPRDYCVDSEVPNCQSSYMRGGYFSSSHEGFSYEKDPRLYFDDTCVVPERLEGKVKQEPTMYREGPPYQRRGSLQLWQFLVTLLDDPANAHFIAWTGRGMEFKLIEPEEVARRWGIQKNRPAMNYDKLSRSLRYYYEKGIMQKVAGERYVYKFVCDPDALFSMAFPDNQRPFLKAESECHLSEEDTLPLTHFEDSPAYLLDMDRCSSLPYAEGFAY

Q: With GAATAA as the sequence, how does the binding signal (FEV) read?
A: The binding signal was 1.08 fold enrichment (6-mer frequency, TF over GST control).

Q: And the binding signal (ETV5)?
A: Its binding signal is 1.09 fold enrichment (6-mer frequency, TF over GST control).

Q: And the binding signal (HSF1)?
A: Its binding signal is 1.62 fold enrichment (6-mer frequency, TF over GST control).

Q: And the binding signal (SPIC)?
A: Its binding signal is 1.17 fold enrichment (6-mer frequency, TF over GST control).

Q: And the binding signal (ELF4)?
A: The binding signal was 1.13 fold enrichment (6-mer frequency, TF over GST control).

Q: What about the binding signal (ELK4) of the same sequence?
A: The binding signal was 1.04 fold enrichment (6-mer frequency, TF over GST control).

Q: What about the binding signal (ETV2) of the same sequence?
A: The binding signal was 1.13 fold enrichment (6-mer frequency, TF over GST control).

Q: What about the binding signal (ELF3) of the same sequence?
A: The binding signal was 1.12 fold enrichment (6-mer frequency, TF over GST control).

Q: What about the binding signal (CRX) of the same sequence?
A: Its binding signal is 1.57 fold enrichment (6-mer frequency, TF over GST control).
